The results in this text go back to PubChem BioAssay (NCATS).

Values joined by “and” are separate entries in the source; they are usually repeats but may differ in a detail not shown here. Equal values may be shown once. Records with an inconclusive call do not appear. Active and inactive are the calls of the source. Calls follow the shape of the dose curve; as a rule, active = well fitted curve in the direction sought with a large enough effect in the signal ratio, with a control signal flat; inconclusive = small, poorly fitted or top-dose-only effect, or a change in a side signal; inactive = no such curve, though single readings can be large or run the other way; the % refers to the signal ratio.

Chain of Glucocorticoid receptor (Homo sapiens) (P04150 whole entry, looked up): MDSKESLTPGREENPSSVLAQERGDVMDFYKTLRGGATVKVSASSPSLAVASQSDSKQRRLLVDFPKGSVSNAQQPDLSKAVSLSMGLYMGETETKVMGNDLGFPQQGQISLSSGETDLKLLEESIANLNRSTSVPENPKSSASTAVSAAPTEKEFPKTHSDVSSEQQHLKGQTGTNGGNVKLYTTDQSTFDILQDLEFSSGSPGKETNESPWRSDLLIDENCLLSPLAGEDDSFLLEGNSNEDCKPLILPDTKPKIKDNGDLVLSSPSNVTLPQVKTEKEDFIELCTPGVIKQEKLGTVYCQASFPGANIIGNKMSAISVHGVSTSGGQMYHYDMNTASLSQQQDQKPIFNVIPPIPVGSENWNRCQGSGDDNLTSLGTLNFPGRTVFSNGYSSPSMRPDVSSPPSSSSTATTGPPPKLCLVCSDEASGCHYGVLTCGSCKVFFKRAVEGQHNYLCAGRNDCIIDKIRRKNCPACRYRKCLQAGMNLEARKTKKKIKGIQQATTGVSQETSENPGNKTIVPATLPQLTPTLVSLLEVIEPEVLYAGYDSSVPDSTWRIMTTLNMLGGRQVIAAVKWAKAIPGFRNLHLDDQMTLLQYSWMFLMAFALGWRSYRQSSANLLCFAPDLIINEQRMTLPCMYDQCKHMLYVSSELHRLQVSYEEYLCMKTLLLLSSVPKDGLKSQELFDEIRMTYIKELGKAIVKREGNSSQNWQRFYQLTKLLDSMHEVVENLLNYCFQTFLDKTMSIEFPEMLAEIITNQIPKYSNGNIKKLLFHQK

The target in this experiment is Glucocorticoid receptor (Homo sapiens) (UniProt P04150). Kind of experiment: qHTS assay for small molecule agonists of glucocorticoid receptor signaling (AID 588532). The conditions noted are these: HeLa MMTV-bla, beta-lactamase ratio, agonist, 18 h; hits give high values; percent of dexamethasone control, DMSO zero. An excerpt:
NIH Chemical Genomics Center [NCGC] U.S. Environmental Protection Agency [EPA] National Institutes of Environmental Health Sciences [NIEHS] National Toxicology Program [NTP] NCGC Assay Overview The Glucocorticoid receptor (GR), a nuclear receptor subfamily member and its natural ligands includes […] etc. The GR is a validated drug target for inflammation. GR ligands such as dexamethasone are clinically available as anti-inflammatory drugs. Glucocorticoids implicate role in carbohydrate, protein and lipid metabolisms and programmed cell death. They are also a component of many chemotherapy regimens for the treatment of leukemias, lymphomas, and myelomas because of their role in the induction of apoptosis.
NCGC Assay Protocol Summary Using a beta-lactamase reporter-gene under control of glucocorticoid response element (GRE), a cell-based assay [CellSensor MMTV-bla HeLa cell line assay developed by Invitrogen] was used to measure GR ligands signaling. CellSensor MMTV-bla HeLa cells were used with assay medium containing 1% charcoal/dextran treated FBS, 0.1 mM NEAA, 1 mM sodium pyruvate and 25mM HEPES. The assay was performed in clear bottom black Greiner 1536-well plates. Dexamethasone and Mifepristine were used in the screen as agonist and antagonist positive controls respectively. Library compounds were measured for their ability to stimulate the reporter gene activity. Compounds were screened in a titration series in 1536-well format. The fluorescence intensity (405 nm excitation, 460/530 nm emission) was measured using an EnVision plate reader. Data was normalized relative to Dexamethasone control (0.1 uM, 100%), and DMSO only wells (basal, 0%). Concentration-response titration points for each compound were fitted to the Hill equation yielding concentrations of half-maximal stimulation (EC50) and maximal response (efficacy) values. qHTS protocol for GR beta-lactamase assay in agonist mode [Step] [Parameter] [Value] [Description] 1. Reagent; 6 uL; 1500 cells/well 2. Incubation; 37 C for 3-5 hrs 3. Compounds; 23 nL; 0.59 nM to 92 uM 4. Controls (Dexamethasone); 23 nL, - One column with dose response, start 4.6uM, 1:3 dilutions in duplicates - Final concentrations of 0.1 uM and 2 nM in two columns 5. Incubation; 37 C for 18 hrs 6. Detection reagent; 1 uL of CCF4-dye 7. Incubation; RT for 2 hrs 8. Detection; Fluorescence; Envision plate reader
(In general: In qHTS, concentration-response curves come from the screen itself.)
On to `O=C1CCC(N2C(=O)c3ccccc3C2=O)C(=O)N1` (stereo not given), for which the activation was -2.05% (inactive).

In the case of `CC(=O)Oc1ccccc1C(=O)O`, the activation is 0.393% (inactive) and 3.49% (inactive).

As to `O=c1[nH]cnc2[nH]ncc12`, the activation is 1.38% (inactive).

As to `NC(N)=NC(=O)c1nc(Cl)c(N)nc1N`, the activation was 0.0438% (inactive).

Consider `NC(=O)c1cnccn1`, for which the activation was -2.74% (inactive) and -4.57% (inactive).

`Cn1cnc([N+](=O)[O-])c1Sc1ncnc2nc[nH]c12`: the activation is -7.04% (inactive) and 6.25% (inactive).

As to `O=NN(CCCl)C(=O)NCCCl`, the activation was 14.4% (inactive).

As to `NC[C@H](O)c1ccc(O)c(O)c1`, the activation was -3.45% (inactive).

Consider `Cc1ccccc1C(OCCN(C)C)c1ccccc1` (stereo not given), for which the activation was 2.67% (inactive).

Consider `CCCC(CCC)C(=O)O`, for which the activation was 0.686% (inactive) and -7.28% (inactive) and -7.7% (inactive).
